Assay results taken from PubChem BioAssay AID1159580 (chemical genetic matrix, 2015).
Out of some 5,500 compounds screened, about 2,000 (36%) were called active. Not shown: some 18% with an inconclusive outcome. Cut-off read from the data, not from the text of the source: active = normalized growth mostly below about 0.91 (no sharp cut-off); inconclusive = no clear call, values can overlap the other calls; inactive = mostly above about 0.92. The list shows a part of the results.

Test: chemical genetic growth profiling, strain panel (AID 1159580);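 note: tested at 20 µM; growth read once vehicle control cultures reached saturation at 30 °C; 1 = growth at the plate median or of vehicle wells; lower values mean less growth of the strain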
Conditions: S. cerevisiae deletion strains, growth OD

Measured: normalized growth

O=c1[nH]c(=O)c2nc3ccccc3nc2[nH]1
inactive: locus YAL040C, strain CLN3, hits give low values 0.979 | locus YER002W, strain NOP16, hits give low values 1 | locus YGR078C, strain PAC10, hits give low values 1.01 | locus YMR307W, strain GAS1, hits give low values 0.994 | locus YNL153C, strain GIM3, hits give low values 1.01 | locus YNL175C, strain NOP13, hits give low values 0.98 | locus YNL197C, strain WHI3, hits give low values 0.971 | locus YNL224C, strain SQS1, hits give low values 0.999 | locus YOR083W, strain WHI5 (second series), hits give low values 0.997 | locus YPL241C, strain CIN2, hits give low values 1

O=[N+]([O-])c1ccc(-c2noc(-c3ccno3)n2)o1
active: locus YAR019C, strain CDC15, hits give low values 0.0919 | locus YBL105C, strain PKC1, hits give low values 0.118 | locus YBR135W, strain CKS1, hits give low values 0.133 | locus YBR136W, strain MEC1, hits give low values 0.119 | locus YBR160W, strain CDC28, hits give low values 0.121 | locus YDL017W, strain CDC7, hits give low values 0.122 | locus YDL028C, strain MPS1, hits give low values 0.128 | locus YDL101C, strain DUN1, hits give low values 0.143 | locus YDL108W, strain KIN28, hits give low values 0.123 | locus YDL132W, strain cdc53, hits give low values 0.106 | locus YDL214C, strain PRR2, hits give low values 0.103 | locus YDR052C, strain DBF4, hits give low values 0.129 | locus YDR054C, strain cdc34, hits give low values 0.108 | locus YDR226W, strain ADK1, hits give low values 0.113 | locus YDR477W, strain SNF1, hits give low values 0.102 | locus YER123W, strain YCK3, hits give low values 0.113 | locus YER133W, strain GLC7, hits give low values 0.102 | locus YFL009W, strain cdc4, hits give low values 0.109 | locus YFL029C, strain CAK1, hits give low values 0.0982 | locus YFR003C, strain YPI1, hits give low values 0.126 | locus YFR019W, strain FAB1, hits give low values 0.104 | locus YFR028C, strain CDC14, hits give low values 0.0999 | locus YGR040W, strain KSS1, hits give low values 0.107 | locus YGR052W, strain FMP48, hits give low values 0.123 | locus YGR092W, strain DBF2, hits give low values 0.106 | locus YHR030C, strain SLT2, hits give low values 0.135 | locus YHR079C, strain IRE1, hits give low values 0.171 | locus YHR082C, strain KSP1, hits give low values 0.143 | locus YHR205W, strain SCH9, hits give low values -0.000394 | locus YIL147C, strain SLN1, hits give low values 0.129 | locus YJL095W, strain BCK1, hits give low values 0.141 | locus YJL128C, strain PBS2, hits give low values 0.117 | locus YJL157C, strain FAR1, hits give low values 0.107 | locus YJR016C, strain ILV3, hits give low values 0.0915 | locus YJR066W, strain TOR1 (second series), hits give low values 0.0932 | locus YJR066W, strain TOR1, hits give low values 0.125 | locus YKL048C, strain ELM1, hits give low values 0.115 | locus YKL067W, strain YNK1, hits give low values 0.0963 | locus YKL101W, strain HSL1, hits give low values 0.106 | locus YKL193C, strain SDS22, hits give low values 0.0909 | locus YKL203C, strain TOR2, hits give low values 0.104 | locus YLR113W, strain HOG1, hits give low values 0.2 | locus YLR133W, strain CKI1, hits give low values 0.0997 | locus YLR403W, strain SFP1, hits give low values 0.00715 | locus YML070W, strain DAK1, hits give low values 0.1 | locus YMR001C, strain CDC5, hits give low values 0.093 | locus YMR205C, strain PFK2 (second series), hits give low values 0.0958 | locus YMR277W, strain FCP1, hits give low values 0.0929 | locus YNL006W, strain LST8, hits give low values 0.104 | locus YNL020C, strain ARK1, hits give low values 0.101 | locus YNL161W, strain CBK1, hits give low values 0.103 | locus YNL183C, strain NPR1, hits give low values 0.138 | locus YNL207W, strain RIO2, hits give low values 0.0962 | locus YNL222W, strain SSU72, hits give low values 0.1 | locus YNL307C, strain MCK1 (second series), hits give low values 0.11 | locus YOL078W, strain AVO1, hits give low values 0.0939 | locus YOL136C, strain PFK27, hits give low values 0.124 | locus YOR061W, strain CKA2, hits give low values 0.0948 | locus YOR119C, strain RIO1, hits give low values 0.112 | locus YOR231W, strain MKK1, hits give low values 0.14 | locus YOR329C, strain SCD5, hits give low values 0.104 | locus YPL031C, strain PHO85, hits give low values 0.112 | locus YPL153C, strain RAD53, hits give low values 0.0949 | locus YPL204W, strain HRR25, hits give low values 0.106 | locus YPL209C, strain IPL1, hits give low values 0.105 | locus YPL256C, strain CLN2, hits give low values 0.178 | locus YPR025C, strain CCL1, hits give low values 0.111 | locus YPR106W, strain ISR1, hits give low values 0.132 | locus YPR111W, strain DBF20, hits give low values 0.149 | strain NNK1, hits give low values 0.104 | strain TSCII, hits give low values 0.0899
